Publication PMC8384837, “Expanding the binding specificity for RNA recognition by a PUF domain”

Each sequence was assayed against PUM1 PUF domain R4-QPG (Homo sapiens, UniProt Q14671 828-1176, N971Q;H972P;Q975G) (assay: yeast three-hybrid, YBZ-1, SC-Leu-His + 0.5 mM 3-AT, 4 days). Details: tags: N-Gal4 AD-HA kept; label: inside an RPR1-promoter hybrid RNA with tandem MS2 sites; ssRNA.
How it was run: (§1)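 Sequencing with Illumina followed PCR amplification of the repeat regions from transformants grown four days on SC-Leu (input) or SC-Leu-His + 0.5 mM 3-AT (selection). The transformants were strain YBZ-1 with a LexA–MS2 coat fusion and a HIS3 reporter, carrying Pumilio-1 PUF domain libraries and matching RNA elements. The interaction score is the log change in variant frequency from input to selection, computed in log2 with a pseudocount of 1 for absent variants.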

Chain of PUM1 PUF domain R4-QPG (Q14671 828-1176 N971Q/H972P/Q975G): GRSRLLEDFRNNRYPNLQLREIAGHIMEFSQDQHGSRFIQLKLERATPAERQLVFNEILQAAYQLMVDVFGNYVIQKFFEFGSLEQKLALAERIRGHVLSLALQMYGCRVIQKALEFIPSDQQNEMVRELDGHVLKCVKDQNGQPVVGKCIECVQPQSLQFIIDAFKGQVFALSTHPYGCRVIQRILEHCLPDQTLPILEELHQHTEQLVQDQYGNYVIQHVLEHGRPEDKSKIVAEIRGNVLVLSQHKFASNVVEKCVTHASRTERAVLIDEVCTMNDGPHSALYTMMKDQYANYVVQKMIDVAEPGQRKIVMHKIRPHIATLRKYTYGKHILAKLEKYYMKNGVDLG

| Sequence | binding signal |
| --- | --- |
| GGCUAGAACUAGUGGAUCCCCCGGCGCCCGGCGGCUCGAGCCCGGGUAAGUGUAAAUAGUCUGCAUGCCGCCGGGCGCCAUGCCUGCAGGUCGACUCUAGAAAACAUG | 2.21 log2 enrichment (interaction score) |
| GGCUAGAACUAGUGGAUCCCCCGGCGCCCGGCGGCUCGAGCCCGGGUAAGUGUAUAUAGUCUGCAUGCCGCCGGGCGCCAUGCCUGCAGGUCGACUCUAGAAAACAUG | 5.06 log2 enrichment (interaction score) |
| GGCUAGAACUAGUGGAUCCCCCGGCGCCCGGCGGCUCGAGCCCGGGUAAGUGUACAUAGUCUGCAUGCCGCCGGGCGCCAUGCCUGCAGGUCGACUCUAGAAAACAUG | 3.33 log2 enrichment (interaction score) |

The sequences below were run against PUM1 PUF domain R5-DWY (Homo sapiens, UniProt Q14671 828-1176, C1007D;R1008W;Q1011Y) in the same assay as above. Details: tags: N-Gal4 AD-HA kept; label: inside an RPR1-promoter hybrid RNA with tandem MS2 sites; ssRNA.
How it was run: as §1

Chain of PUM1 PUF domain R5-DWY (Q14671 828-1176 C1007D/R1008W/Q1011Y): as the sequence (Q14671 828-1176 N971Q/H972P/Q975G) above, with Q144N, P145H, G148Q, C180D, R181W, Q184Y counted along it

| Sequence | binding signal |
| --- | --- |
| GGCUAGAACUAGUGGAUCCCCCGGCGCCCGGCGGCUCGAGCCCGGGUAAGUGUAAAUAGUCUGCAUGCCGCCGGGCGCCAUGCCUGCAGGUCGACUCUAGAAAACAUG | 6.99 log2 enrichment (interaction score) |
| GGCUAGAACUAGUGGAUCCCCCGGCGCCCGGCGGCUCGAGCCCGGGUAAGUGUCAAUAGUCUGCAUGCCGCCGGGCGCCAUGCCUGCAGGUCGACUCUAGAAAACAUG | 1.16 log2 enrichment (interaction score) |
| GGCUAGAACUAGUGGAUCCCCCGGCGCCCGGCGGCUCGAGCCCGGGUAAGUGUGAAUAGUCUGCAUGCCGCCGGGCGCCAUGCCUGCAGGUCGACUCUAGAAAACAUG | 2.39 log2 enrichment (interaction score) |

Each sequence was assayed against PUM1 PUF domain R5-GRK (Homo sapiens, UniProt Q14671 828-1176, C1007G;Q1011K) in the same assay as above. Details: tags: N-Gal4 AD-HA kept; label: inside an RPR1-promoter hybrid RNA with tandem MS2 sites; ssRNA.
How it was run: as §1

Chain of PUM1 PUF domain R5-GRK (Q14671 828-1176 C1007G/Q1011K): as the sequence (Q14671 828-1176 N971Q/H972P/Q975G) above, with Q144N, P145H, G148Q, C180G, Q184K counted along it

| Sequence | binding signal |
| --- | --- |
| GGCUAGAACUAGUGGAUCCCCCGGCGCCCGGCGGCUCGAGCCCGGGUAAGUGUAAAUAGUCUGCAUGCCGCCGGGCGCCAUGCCUGCAGGUCGACUCUAGAAAACAUG | 3.37 log2 enrichment (interaction score) |
| GGCUAGAACUAGUGGAUCCCCCGGCGCCCGGCGGCUCGAGCCCGGGUAAGUGUCAAUAGUCUGCAUGCCGCCGGGCGCCAUGCCUGCAGGUCGACUCUAGAAAACAUG | 2.77 log2 enrichment (interaction score) |
| GGCUAGAACUAGUGGAUCCCCCGGCGCCCGGCGGCUCGAGCCCGGGUAAGUGUUAAUAGUCUGCAUGCCGCCGGGCGCCAUGCCUGCAGGUCGACUCUAGAAAACAUG | 4.85 log2 enrichment (interaction score) |
| GGCUAGAACUAGUGGAUCCCCCGGCGCCCGGCGGCUCGAGCCCGGGUAAGUGUGAAUAGUCUGCAUGCCGCCGGGCGCCAUGCCUGCAGGUCGACUCUAGAAAACAUG | 1.55 log2 enrichment (interaction score) |
